Experimental data reported in PubChem BioAssay (NCI).
Compounds without any hit were thinned out: in the full panel of roughly 83,000, 20% have a hit.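 Results are percent growth after 48 hours of single-concentration exposure. 100 means growth as in untreated cells, lower positive values show inhibition; negative values down to -100 show cell death.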 Calls of active or inactive are those of the source. Rule for the calls: active = growth percent below 10; inactive = the rest.

Assays:
Test in all cases: NCI-60 one-dose screen, 48 h (100 = growth as untreated, 0 = no growth, -100 = all killed)
Conditions in all cases: 10 µM unless noted
NCI-H23 lung = tested on: NCI-H23 lung
NCI-H322M lung = tested on: NCI-H322M lung
HOP-62 NSCLC = tested on: HOP-62 NSCLC
NCI-H460 lung = tested on: NCI-H460 lung
HOP-92 NSCLC = tested on: HOP-92 NSCLC
NCI-H522 lung = tested on: NCI-H522 lung
A549/ATCC NSCLC = tested on: A549/ATCC NSCLC
786-0 renal = tested on: 786-0 renal
COLO 205 colon = tested on: COLO 205 colon

Measured: growth

CNC(=O)c1cc(Oc2cccc3nc(Nc4ccc(Cl)c(F)c4)ccc23)ccn1
active: HOP-92 NSCLC 9.48%
inactive: NCI-H23 lung 62.4% | NCI-H322M lung 78.8% | HOP-62 NSCLC 34.8% | NCI-H460 lung 60.6% | NCI-H522 lung 52.7% | A549/ATCC NSCLC 61.3% | 786-0 renal 41.7% | COLO 205 colon 84.3%

C=CC(=O)Nc1cc2c(Nc3ccc(F)c(Cl)c3)ncnc2cc1C#CC(C)(C)N1CCN(C)CC1
active: NCI-H23 lung -88.9% | NCI-H322M lung -86% | HOP-62 NSCLC -88.3% | NCI-H460 lung -77% | HOP-92 NSCLC -91.3% | NCI-H522 lung -73.7% | A549/ATCC NSCLC -82% | 786-0 renal -96.3% | COLO 205 colon -71.7%

COc1cc2c(cc1OCCCCCN1CCN(c3ncnc4ccccc34)CC1)N=CC1CCCN1C2=O (stereo not given)
active: NCI-H23 lung 3.3% | NCI-H322M lung -0.115% | HOP-62 NSCLC -22.4% | NCI-H460 lung 5.35% | HOP-92 NSCLC -63.8% | NCI-H522 lung -55.4% | A549/ATCC NSCLC 1.13% | 786-0 renal -9.08% | COLO 205 colon -46.1%

CCc1cc2c(c3ccc(C(=O)CBr)cc13)CCCC2
inactive: NCI-H23 lung 89.1% | NCI-H322M lung 77.5% | HOP-62 NSCLC 91.6% | NCI-H460 lung 109% | HOP-92 NSCLC 109% | NCI-H522 lung 88.3% | A549/ATCC NSCLC 93% | 786-0 renal 99.7% | COLO 205 colon 102%

CC[C@@H]1C(=O)N(C)c2cnc(Nc3ccc(C(=O)NC4CCN(C)CC4)cc3OC)nc2N1C1CCCC1
active: NCI-H23 lung 8.04% | HOP-62 NSCLC -20.1% | NCI-H460 lung 8.51% | HOP-92 NSCLC 7.59% | NCI-H522 lung -14.4% | A549/ATCC NSCLC 3.29% | 786-0 renal 8.26% | COLO 205 colon -54%
inactive: NCI-H322M lung 24.9%

C=CCCCOC1[C@H](OCc2ccccc2)C(OCc2ccccc2)C(OC)O[C@@H]1CNC(=O)c1cccc(I)c1 (stereo not given in full)
active: NCI-H460 lung -7.83%
inactive: NCI-H23 lung 44.2% | NCI-H322M lung 70.3% | HOP-62 NSCLC 77.7% | HOP-92 NSCLC 67.2% | NCI-H522 lung 42.1% | A549/ATCC NSCLC 27.2% | 786-0 renal 39.5% | COLO 205 colon 36.9%

C#Cc1cccc(Nc2ncnc3cc4c(cc23)OCCOCCOCCO4)c1
active: NCI-H322M lung 1.86% | NCI-H522 lung 0.957%
inactive: NCI-H23 lung 80.5% | HOP-62 NSCLC 56.1% | NCI-H460 lung 76.6% | HOP-92 NSCLC 49.4% | A549/ATCC NSCLC 42.7% | 786-0 renal 51.7% | COLO 205 colon 86.8%

Cc1cc2c(-c3nc4ccccn4c3NC3CCCCC3)c(O)c(O)cc2c(O)c1-c1c(C)cc2c(-c3nc4ccccn4c3NC3CCCCC3)c(O)c(O)cc2c1O
active: HOP-92 NSCLC -3.03%
inactive: NCI-H23 lung 30.7% | NCI-H322M lung 54.9% | HOP-62 NSCLC 26% | NCI-H460 lung 19.2% | NCI-H522 lung 15.1% | A549/ATCC NSCLC 22.8% | 786-0 renal 72.4%

Cc1c(CN2CCN(C(=O)[C@H](C)O)CC2)sc2c(N3CCOCC3)nc(-c3cnc(N)nc3)nc12
active: NCI-H23 lung 6.62% | NCI-H322M lung -26.1% | HOP-62 NSCLC -10.3% | NCI-H460 lung 3% | HOP-92 NSCLC -24.6% | NCI-H522 lung -12.2% | A549/ATCC NSCLC -20.8% | 786-0 renal -19% | COLO 205 colon -32.3%

Cc1c(Cn2c(C)nc3c(C(=O)O)cc(N4CCOCC4)cc32)cccc1C(F)(F)F
inactive: NCI-H23 lung 105% | HOP-62 NSCLC 79% | NCI-H460 lung 102% | HOP-92 NSCLC 88.3% | NCI-H522 lung 62.9% | A549/ATCC NSCLC 89.7% | 786-0 renal 95.8% | COLO 205 colon 108%

Cn1cc(-c2[nH]c3cc(NC(=O)[C@H](N)C4CCCCC4)cc4c3c2C=NNC4=O)cn1
inactive: NCI-H322M lung 16.1% | NCI-H460 lung 11.6% | A549/ATCC NSCLC 14%
active: NCI-H23 lung -12.7% | HOP-62 NSCLC -11.3% | HOP-92 NSCLC -25.2% | NCI-H522 lung -66% | 786-0 renal -18.9% | COLO 205 colon -78.4%

CNC(=O)c1ccc(Nc2ncc(C(F)(F)F)c(NCc3nccnc3N(C)S(C)(=O)=O)n2)cc1
active: NCI-H23 lung -16.8% | NCI-H322M lung 1.99% | HOP-62 NSCLC -23.5% | NCI-H460 lung 0.647% | HOP-92 NSCLC -13.6% | NCI-H522 lung -25.2% | A549/ATCC NSCLC -14.4% | 786-0 renal 8.71% | COLO 205 colon -66.2%

CCOC(=O)c1sc(NC(=O)COc2ccc(/C=C3\Cc4ccc(Cl)cc4C3=O)cc2)nc1C
inactive: NCI-H23 lung 97.1% | HOP-62 NSCLC 109% | NCI-H460 lung 95% | HOP-92 NSCLC 92.5% | NCI-H522 lung 97.2% | A549/ATCC NSCLC 104% | 786-0 renal 110% | COLO 205 colon 118%

COc1cc2c(c(OC)c1)C1c3ccccc3NC(=O)N1CC2 (stereo not given)
inactive: NCI-H23 lung 24% | NCI-H322M lung 34.9% | HOP-62 NSCLC 51.6% | NCI-H460 lung 11.3% | HOP-92 NSCLC 28.7% | NCI-H522 lung 39.6% | A549/ATCC NSCLC 22.7% | 786-0 renal 41.4% | COLO 205 colon 16.1%

C=C1C(=O)O[C@H]2[C@H]1CC/C(C=Nc1c(N)cc(C(F)(F)F)cc1C(F)(F)F)=C\CC[C@@]1(C)O[C@@H]21
active: NCI-H23 lung -29% | NCI-H460 lung -17.9% | HOP-92 NSCLC -39.9% | NCI-H522 lung -55.4% | 786-0 renal -66.5% | COLO 205 colon -59.7%
inactive: NCI-H322M lung 49.3% | HOP-62 NSCLC 21.3% | A549/ATCC NSCLC 11.9%

COc1ccc(-c2cc3c(oc2=O)-c2ccccc2OC3OC(C)=O)cc1 (stereo not given)
inactive: NCI-H23 lung 93.4% | NCI-H322M lung 100% | HOP-62 NSCLC 98.8% | NCI-H460 lung 104% | HOP-92 NSCLC 83.5% | NCI-H522 lung 88% | A549/ATCC NSCLC 93.3% | 786-0 renal 91.3% | COLO 205 colon 97.4%

NC1=Nc2cc(OCCCN3Cc4ccccc4C3)c(OCC3CC3)cc2C12CCCC2
inactive: NCI-H23 lung 77.2% | NCI-H322M lung 91.6% | HOP-62 NSCLC 77% | NCI-H460 lung 69.8% | HOP-92 NSCLC 40.7% | NCI-H522 lung 39.7% | A549/ATCC NSCLC 64.4% | 786-0 renal 55.6%
active: COLO 205 colon -62.5%
